Laboratory results published in PubChem BioAssay AID588398 (Broad Institute, 2011).
Out of some 1,200 compounds screened, about 110 (9.2%) were called active. Not shown: some 8% with an inconclusive outcome.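 How the source made its calls: active means pathway reporter half-maximal dose under half the control reporter's, or control reporter unaffected while pathway reporter is inhibited; inconclusive means either signal flat at 30 to 70% inhibition or poorly fitted; inactive means the rest.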 These entries were drawn from the full list. Measured potencies and affinities stand elsewhere.

Experiment: LMP1 TES1 pathway selectivity over dsRED control – imaging, HEK293T, dual-color eGFP/dsRED, cherry-picks, selectivity assay for LMP1 NF-kB inhibitor project, dose response (AID 588398)
Details: 48 h; HEK293T Tet-On dsRED counter-screen channel, at 19.5 µM (top of the series)
With `COc1ccc(C=C2OC(=O)C(C(C)=O)=C2O)cc1` the outcome was “inactive”. With `COc1ccc(-c2[nH]ncc2/C=N\NS(=O)(=O)c2ccc(Cl)cc2)cc1` the outcome was “inactive”. For `Cc1ccc(CCNC(=O)Cc2ccc(NC3=NC4CS(=O)(=O)CC4S3)cc2)cc1` (stereo not given), the outcome was “inactive”. With `O=C(NN1C(=O)C2C3C=CC(C4CC34)C2C1=O)c1cccc(Cl)c1` (stereo not given) the outcome was “inactive”. In the case of `CCc1ccccc1NC(=O)COC(=O)c1c(C)nsc1NC`, the outcome is reported as “inactive”. With `Oc1c(N=NC(=S)Nc2ccccc2F)c2ccccc2n1Cc1ccccc1Cl` the outcome was “inactive”. For `O=c1cc(Cl)nc2ccccn12`, the outcome was “inactive”. With `COc1ccc(-c2cc(C(=O)N3CCCC3)no2)cc1` the outcome was “inactive”. In the case of `COc1ccc(CNC(=O)N2[C@H]3CC[C@@H]2C=C(c2ccc(F)cc2OCc2ccccc2)C3)cc1OC`, the outcome is reported as “inactive”. For `COc1cc(C(=O)Oc2ccccc2/C=N/NC(=O)c2ccc(C)c(Cl)c2)cc(OC)c1OC`, the outcome was “inactive”. For `CCCC(=O)NCCCc1nc2ccccc2[nH]1`, the outcome was “inactive”. With `O=C(Nc1nc(-c2ccccn2)cs1)c1ccc(Cl)s1` the outcome was “inactive”. With `COc1ccc(C(=O)NCCN2CCOCC2)cc1[N+](=O)[O-]` the outcome was “inactive”. With `O=C(c1ccccc1)C(CCC(CN1CCOCC1)C(=O)c1ccccc1)CN1CCOCC1` (stereo not given) the outcome was “inactive”. In the case of `CCON1C(=O)C2(CCCCC2)C(=O)C12C=CCCC2` (stereo not given), the outcome is reported as “inactive”. With `COc1cc(N(C)C)c([N+](=O)[O-])cc1C(=O)N1CCN(Cc2ccccc2)CC1` the outcome was “inactive”. For `CC1CCN(C(=O)/C(=C\c2cccs2)NC(=O)c2ccccc2)CC1`, the outcome was “inactive”. For `CCn1c(NC(=O)c2ccc(C)cc2)c2ccccc2nc1=O`, the outcome was “inactive”. In the case of `COc1ccc2cc(-c3cc(C(=O)OCC(=O)Nc4c(C)n(C)n(-c5ccccc5)c4=O)c4ccccc4n3)ccc2c1`, the outcome is reported as “inactive”. In the case of `COc1ccc(N2Cc3ccccc3C2=O)cc1`, the outcome is reported as “inactive”. For `O=C(NCc1ccccc1Cl)C1CCCN1S(=O)(=O)c1ccc(F)cc1` (stereo not given), the outcome was “inactive”. For `O=C(Nc1ncccc1O)c1ccc(S(=O)(=O)NCc2ccco2)cc1`, the outcome was “inactive”. For `CCc1cc(C(=O)Nc2ncccc2O)sc1C`, the outcome was “inactive”. With `COCCn1c(SCC(=O)N2CCc3ccccc32)nc2c(c1=O)SC(C)C2` (stereo not given) the outcome was “inactive”. For `COc1ccc(-c2oc3ncnc(NCCN4CCOCC4)c3c2-c2ccc(OC)cc2)cc1`, the outcome was “inactive”. In the case of `COc1ccc(-c2csc3ncnc(NCCCO)c23)cc1`, the outcome is reported as “inactive”. With `COc1ccc(-c2cc(C(F)(F)F)n3nc(C(=O)N4CCOCC4)nc3n2)cc1` the outcome was “inactive”. For `Cc1ccccc1C(=O)N1CCN(c2ccc(NC(=O)CSc3ccc(Cl)cc3)cc2)CC1`, the outcome was “inactive”. In the case of `CCC(C)Nc1nc(-c2ccccn2)nc2ccccc12` (stereo not given), the outcome is reported as “inactive”. In the case of `CN(Cc1ccccc1)c1nc(N)c([N+](=O)[O-])c(NCc2ccccc2)n1`, the outcome is reported as “inactive”.
